Experimental data taken from publication PMC7862700, “An all-to-all approach to the identification of sequence-specific readers for epigenetic DNA modifications on cytosine”.

Tests used:
Assay in all cases: DAPPL (digital affinity profiling via proximity ligation, sequencing); 10 mM Tris-HCl pH 7.5, 50 mM NaCl, 1 mM DTT, 4% glycerol, room temperature, 30 min; GST-TFs on glutathione beads, 16-mer random dsDNA library, 0.1% formaldehyde crosslink after washing; high values mean tight binding
FLI1 = biological target: T1, FLI1 (Homo sapiens, UniProt Q01543 1-452); conditions: protein: recombinant; tags: N-terminal GST; dsDNA, one strand shown
T1 sequence: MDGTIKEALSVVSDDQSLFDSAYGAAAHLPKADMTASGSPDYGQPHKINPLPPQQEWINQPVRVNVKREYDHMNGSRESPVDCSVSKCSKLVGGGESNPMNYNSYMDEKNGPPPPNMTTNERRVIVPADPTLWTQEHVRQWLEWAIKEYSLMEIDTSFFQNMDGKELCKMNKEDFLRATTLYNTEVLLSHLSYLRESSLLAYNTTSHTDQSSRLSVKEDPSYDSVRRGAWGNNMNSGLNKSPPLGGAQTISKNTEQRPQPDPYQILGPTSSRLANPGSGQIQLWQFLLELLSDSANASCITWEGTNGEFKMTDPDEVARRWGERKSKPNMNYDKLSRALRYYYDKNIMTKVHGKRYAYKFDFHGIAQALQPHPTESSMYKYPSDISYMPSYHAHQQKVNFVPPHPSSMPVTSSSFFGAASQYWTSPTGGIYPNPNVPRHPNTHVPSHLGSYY
In short: (§1)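 The binding signal reported is, for every hexamer, its read frequency for a factor over its read frequency for the tag-only sample. Reads came from pools of yeast-expressed, GST-fused human transcription factors on glutathione beads, barcoded with DNA and mixed with that sample, which were incubated with 200 nmole of a random double-stranded 16-mer DNA library in Tris/NaCl/DTT/glycerol buffer at room temperature for 30 min. After washing, the pools were crosslinked with 0.1% formaldehyde, proximity-ligated with BsaI/T4 ligase for 1 h at 37 °C, PCR-amplified and sequenced on an Illumina NextSeq500.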

ELK1 = biological target: T2, ELK1 (Homo sapiens, UniProt P19419 1-428); conditions: protein: recombinant; tags: N-terminal GST; dsDNA, one strand shown
T2 sequence: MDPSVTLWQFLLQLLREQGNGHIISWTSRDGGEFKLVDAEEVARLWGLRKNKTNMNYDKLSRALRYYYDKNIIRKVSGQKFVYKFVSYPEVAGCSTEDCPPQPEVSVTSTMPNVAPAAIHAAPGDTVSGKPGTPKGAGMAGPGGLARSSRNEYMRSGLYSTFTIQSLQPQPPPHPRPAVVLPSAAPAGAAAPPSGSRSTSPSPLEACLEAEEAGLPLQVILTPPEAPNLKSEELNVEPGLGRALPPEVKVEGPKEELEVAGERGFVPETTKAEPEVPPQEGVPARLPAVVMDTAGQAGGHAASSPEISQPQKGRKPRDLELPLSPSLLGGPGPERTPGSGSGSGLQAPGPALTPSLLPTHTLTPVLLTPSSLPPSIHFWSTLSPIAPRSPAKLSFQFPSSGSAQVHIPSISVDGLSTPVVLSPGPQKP
In short: as §1

GABPA = biological target: T3, GABPA (Homo sapiens, UniProt Q06546 1-454); conditions: protein: recombinant; tags: N-terminal GST; dsDNA, one strand shown
T3 sequence: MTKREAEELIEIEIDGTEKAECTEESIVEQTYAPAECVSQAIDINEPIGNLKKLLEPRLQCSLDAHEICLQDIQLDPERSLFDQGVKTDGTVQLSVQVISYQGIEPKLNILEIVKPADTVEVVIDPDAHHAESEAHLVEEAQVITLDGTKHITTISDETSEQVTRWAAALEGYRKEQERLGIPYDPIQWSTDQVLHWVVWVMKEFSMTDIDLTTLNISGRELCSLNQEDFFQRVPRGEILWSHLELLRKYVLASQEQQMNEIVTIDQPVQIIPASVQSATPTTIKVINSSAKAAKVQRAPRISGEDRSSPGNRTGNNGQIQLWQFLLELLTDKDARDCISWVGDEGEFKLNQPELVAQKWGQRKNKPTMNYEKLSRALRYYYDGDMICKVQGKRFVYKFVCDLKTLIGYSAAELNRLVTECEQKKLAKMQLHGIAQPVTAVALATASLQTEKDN
In short: as §1

ERG = biological target: T4, ERG (Homo sapiens, UniProt P11308 1-479); conditions: protein: recombinant; tags: N-terminal GST; dsDNA, one strand shown
T4 sequence: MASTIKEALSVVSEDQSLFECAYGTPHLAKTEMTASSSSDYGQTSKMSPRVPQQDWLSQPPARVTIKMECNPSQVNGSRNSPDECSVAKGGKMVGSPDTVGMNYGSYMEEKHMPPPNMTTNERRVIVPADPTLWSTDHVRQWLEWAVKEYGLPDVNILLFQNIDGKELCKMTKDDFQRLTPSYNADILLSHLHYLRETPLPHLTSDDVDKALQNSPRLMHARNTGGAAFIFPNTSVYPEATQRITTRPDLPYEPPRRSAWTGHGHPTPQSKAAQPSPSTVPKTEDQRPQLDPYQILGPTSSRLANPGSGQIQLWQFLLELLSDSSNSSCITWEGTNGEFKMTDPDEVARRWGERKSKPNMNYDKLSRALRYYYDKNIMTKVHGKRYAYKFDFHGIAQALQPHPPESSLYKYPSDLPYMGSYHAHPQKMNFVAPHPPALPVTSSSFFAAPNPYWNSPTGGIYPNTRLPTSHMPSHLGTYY
In short: as §1

ELF1 = ELF1 (Homo sapiens, UniProt P32519 1-619); conditions: protein: recombinant; tags: N-terminal GST; dsDNA, one strand shown
Sequence of ELF1 (P32519 whole entry): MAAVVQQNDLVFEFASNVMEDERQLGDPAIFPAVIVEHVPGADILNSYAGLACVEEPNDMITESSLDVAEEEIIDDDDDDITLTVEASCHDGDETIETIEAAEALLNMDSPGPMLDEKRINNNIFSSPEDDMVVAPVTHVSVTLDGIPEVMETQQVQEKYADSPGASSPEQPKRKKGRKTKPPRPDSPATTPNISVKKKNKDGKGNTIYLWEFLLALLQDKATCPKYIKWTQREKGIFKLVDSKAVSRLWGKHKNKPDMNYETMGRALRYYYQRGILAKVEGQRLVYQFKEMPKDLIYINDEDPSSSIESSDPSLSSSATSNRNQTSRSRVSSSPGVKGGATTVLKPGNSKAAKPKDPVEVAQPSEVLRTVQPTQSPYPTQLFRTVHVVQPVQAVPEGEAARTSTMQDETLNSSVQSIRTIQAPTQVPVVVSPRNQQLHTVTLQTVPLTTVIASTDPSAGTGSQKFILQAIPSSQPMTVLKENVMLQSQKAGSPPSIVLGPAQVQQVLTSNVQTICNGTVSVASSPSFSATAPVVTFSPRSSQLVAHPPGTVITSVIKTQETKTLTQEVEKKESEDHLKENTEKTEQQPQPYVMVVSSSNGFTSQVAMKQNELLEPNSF
In short: as §1

EHF = biological target: T5, EHF (Homo sapiens, UniProt Q9NZC4 1-300); conditions: protein: recombinant; tags: N-terminal GST; dsDNA, one strand shown
T5 sequence: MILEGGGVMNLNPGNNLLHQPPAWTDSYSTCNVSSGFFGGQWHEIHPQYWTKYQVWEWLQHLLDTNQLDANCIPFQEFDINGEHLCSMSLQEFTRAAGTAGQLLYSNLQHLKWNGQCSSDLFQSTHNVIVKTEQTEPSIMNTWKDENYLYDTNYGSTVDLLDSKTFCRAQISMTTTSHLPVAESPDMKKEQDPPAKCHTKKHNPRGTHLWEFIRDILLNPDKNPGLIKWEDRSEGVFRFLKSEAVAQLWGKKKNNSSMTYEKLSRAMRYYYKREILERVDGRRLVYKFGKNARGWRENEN
In short: as §1

SPI1 = SPI1 (Homo sapiens, UniProt P17947 1-270); conditions: protein: recombinant; tags: N-terminal GST; dsDNA, one strand shown
In short: as §1

SPIB = SPIB (Homo sapiens, UniProt Q01892 1-262); conditions: protein: recombinant; tags: N-terminal GST; dsDNA, one strand shown
Sequence of SPIB (Q01892 whole entry): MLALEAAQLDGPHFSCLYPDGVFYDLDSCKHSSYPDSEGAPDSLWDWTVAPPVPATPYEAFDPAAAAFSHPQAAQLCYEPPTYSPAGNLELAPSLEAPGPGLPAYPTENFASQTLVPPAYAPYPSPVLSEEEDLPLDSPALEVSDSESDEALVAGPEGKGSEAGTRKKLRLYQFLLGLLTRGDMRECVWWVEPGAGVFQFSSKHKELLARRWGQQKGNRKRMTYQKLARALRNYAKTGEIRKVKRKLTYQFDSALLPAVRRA
In short: as §1

ELK3 = biological target: T6, ELK3 (Homo sapiens, UniProt P41970 1-407); conditions: protein: recombinant; tags: N-terminal GST; dsDNA, one strand shown
T6 sequence: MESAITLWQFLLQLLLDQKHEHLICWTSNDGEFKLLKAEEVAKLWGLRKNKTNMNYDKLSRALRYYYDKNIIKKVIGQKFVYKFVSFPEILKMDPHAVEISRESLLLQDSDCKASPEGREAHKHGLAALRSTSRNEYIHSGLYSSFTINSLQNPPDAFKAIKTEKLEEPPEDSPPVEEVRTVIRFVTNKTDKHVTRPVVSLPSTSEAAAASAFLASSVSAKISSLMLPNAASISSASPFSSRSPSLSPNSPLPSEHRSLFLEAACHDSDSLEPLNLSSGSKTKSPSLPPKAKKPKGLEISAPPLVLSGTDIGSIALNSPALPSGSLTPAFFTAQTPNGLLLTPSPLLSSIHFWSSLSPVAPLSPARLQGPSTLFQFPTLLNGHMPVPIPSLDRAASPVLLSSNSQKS
In short: as §1

FEV = biological target: T7, FEV (Homo sapiens, UniProt Q99581 1-238); conditions: protein: recombinant; tags: N-terminal GST; dsDNA, one strand shown
T7 sequence: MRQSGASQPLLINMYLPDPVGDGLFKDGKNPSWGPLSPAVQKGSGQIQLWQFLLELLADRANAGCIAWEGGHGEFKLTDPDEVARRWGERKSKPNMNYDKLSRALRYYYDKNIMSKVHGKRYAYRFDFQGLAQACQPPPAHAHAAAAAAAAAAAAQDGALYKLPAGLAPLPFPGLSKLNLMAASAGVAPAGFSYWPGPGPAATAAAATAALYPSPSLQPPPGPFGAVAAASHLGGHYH
In short: as §1

ETV5 = ETV5 (Homo sapiens, UniProt P41161 1-510); conditions: protein: recombinant; tags: N-terminal GST; dsDNA, one strand shown
Sequence of ETV5 (P41161 whole entry): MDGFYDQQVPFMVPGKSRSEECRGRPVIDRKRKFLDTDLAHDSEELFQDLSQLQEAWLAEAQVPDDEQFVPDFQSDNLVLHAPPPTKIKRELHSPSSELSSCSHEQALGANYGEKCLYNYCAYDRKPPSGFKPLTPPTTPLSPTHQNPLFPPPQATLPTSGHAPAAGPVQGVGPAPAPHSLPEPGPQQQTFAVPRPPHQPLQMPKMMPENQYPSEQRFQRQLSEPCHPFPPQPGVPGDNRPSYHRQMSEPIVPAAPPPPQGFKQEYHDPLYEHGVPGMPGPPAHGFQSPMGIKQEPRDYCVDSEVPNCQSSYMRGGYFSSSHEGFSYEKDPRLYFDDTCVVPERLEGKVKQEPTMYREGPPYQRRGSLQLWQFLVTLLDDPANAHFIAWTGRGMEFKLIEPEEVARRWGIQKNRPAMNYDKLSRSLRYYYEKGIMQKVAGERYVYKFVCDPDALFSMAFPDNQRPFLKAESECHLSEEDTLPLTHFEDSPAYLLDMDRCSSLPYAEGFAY
In short: as §1

HSF1 = HSF1 (Homo sapiens, UniProt Q00613 1-529); conditions: protein: recombinant; tags: N-terminal GST; chain copies: 3; dsDNA, one strand shown
Sequence of HSF1 (Q00613 whole entry): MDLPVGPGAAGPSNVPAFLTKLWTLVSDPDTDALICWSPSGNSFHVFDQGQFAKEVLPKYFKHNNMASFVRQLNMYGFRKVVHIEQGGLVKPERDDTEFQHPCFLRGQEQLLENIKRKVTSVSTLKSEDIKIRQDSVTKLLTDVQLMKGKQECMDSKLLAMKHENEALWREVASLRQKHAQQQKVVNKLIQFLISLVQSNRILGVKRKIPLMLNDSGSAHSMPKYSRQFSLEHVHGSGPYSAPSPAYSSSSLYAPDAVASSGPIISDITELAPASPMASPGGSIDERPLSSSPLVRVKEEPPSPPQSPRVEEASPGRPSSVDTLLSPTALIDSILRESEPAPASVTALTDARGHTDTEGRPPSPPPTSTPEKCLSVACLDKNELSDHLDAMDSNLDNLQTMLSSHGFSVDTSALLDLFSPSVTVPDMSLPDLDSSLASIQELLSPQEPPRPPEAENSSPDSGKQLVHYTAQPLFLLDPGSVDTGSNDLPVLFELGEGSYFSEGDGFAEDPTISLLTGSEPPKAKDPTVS
In short: as §1

SPIC = biological target: T8, SPIC (Homo sapiens, UniProt Q8N5J4 1-248); conditions: protein: recombinant; tags: N-terminal GST; dsDNA, one strand shown
T8 sequence: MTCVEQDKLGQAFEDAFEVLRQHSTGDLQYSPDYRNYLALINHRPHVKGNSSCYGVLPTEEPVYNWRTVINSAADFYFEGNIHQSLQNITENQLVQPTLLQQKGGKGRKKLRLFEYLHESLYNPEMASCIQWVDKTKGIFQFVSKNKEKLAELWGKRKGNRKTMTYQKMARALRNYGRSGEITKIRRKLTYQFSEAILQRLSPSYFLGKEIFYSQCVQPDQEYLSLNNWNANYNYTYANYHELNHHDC
In short: as §1

ELF4 = ELF4 (Homo sapiens, UniProt Q99607 1-663); conditions: protein: recombinant; tags: N-terminal GST; dsDNA, one strand shown
Sequence of ELF4 (Q99607 whole entry): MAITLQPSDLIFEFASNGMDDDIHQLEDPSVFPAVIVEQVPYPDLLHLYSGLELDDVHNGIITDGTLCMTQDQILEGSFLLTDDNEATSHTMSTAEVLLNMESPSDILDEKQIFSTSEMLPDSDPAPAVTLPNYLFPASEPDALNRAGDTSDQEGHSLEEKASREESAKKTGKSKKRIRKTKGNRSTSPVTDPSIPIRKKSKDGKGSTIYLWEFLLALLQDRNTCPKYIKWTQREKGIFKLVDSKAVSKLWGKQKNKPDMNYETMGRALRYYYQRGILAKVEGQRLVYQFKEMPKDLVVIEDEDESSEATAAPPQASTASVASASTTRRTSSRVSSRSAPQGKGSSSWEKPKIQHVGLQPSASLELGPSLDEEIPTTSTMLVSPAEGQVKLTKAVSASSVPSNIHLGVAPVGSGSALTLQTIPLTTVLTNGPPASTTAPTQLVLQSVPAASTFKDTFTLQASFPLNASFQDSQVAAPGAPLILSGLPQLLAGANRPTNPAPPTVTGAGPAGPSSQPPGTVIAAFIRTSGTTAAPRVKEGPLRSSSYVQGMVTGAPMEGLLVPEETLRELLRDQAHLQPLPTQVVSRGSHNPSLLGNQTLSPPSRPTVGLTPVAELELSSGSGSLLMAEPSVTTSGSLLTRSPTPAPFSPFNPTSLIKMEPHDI
In short: as §1

ELK4 = biological target: T9, ELK4 (Homo sapiens, UniProt P28324-2 1-405); conditions: protein: recombinant; tags: N-terminal GST; dsDNA, one strand shown
T9 sequence: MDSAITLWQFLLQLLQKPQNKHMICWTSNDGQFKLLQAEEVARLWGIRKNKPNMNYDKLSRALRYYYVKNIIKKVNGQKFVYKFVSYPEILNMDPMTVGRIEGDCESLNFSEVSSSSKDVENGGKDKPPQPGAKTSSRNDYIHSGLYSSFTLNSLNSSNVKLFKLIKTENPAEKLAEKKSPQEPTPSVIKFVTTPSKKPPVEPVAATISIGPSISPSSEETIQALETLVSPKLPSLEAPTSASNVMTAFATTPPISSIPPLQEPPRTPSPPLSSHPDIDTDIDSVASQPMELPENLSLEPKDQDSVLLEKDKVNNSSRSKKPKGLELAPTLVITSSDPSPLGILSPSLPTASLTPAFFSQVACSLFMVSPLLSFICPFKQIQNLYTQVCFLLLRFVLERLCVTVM
In short: as §1

ETV2 = biological target: T10, ETV2 (Homo sapiens, UniProt O00321 1-342); conditions: protein: recombinant; tags: N-terminal GST; dsDNA, one strand shown
T10 sequence: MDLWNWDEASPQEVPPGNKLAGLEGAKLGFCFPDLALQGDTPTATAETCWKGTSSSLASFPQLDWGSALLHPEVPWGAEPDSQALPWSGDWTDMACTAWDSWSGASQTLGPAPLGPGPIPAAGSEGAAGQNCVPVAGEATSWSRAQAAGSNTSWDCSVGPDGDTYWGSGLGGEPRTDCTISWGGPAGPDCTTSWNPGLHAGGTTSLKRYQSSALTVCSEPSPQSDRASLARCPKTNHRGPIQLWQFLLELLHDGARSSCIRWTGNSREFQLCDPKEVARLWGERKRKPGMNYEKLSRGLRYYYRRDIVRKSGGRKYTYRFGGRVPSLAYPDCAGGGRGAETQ
In short: as §1

ELF3 = biological target: T11, ELF3 (Homo sapiens, UniProt P78545 1-371); conditions: protein: recombinant; tags: N-terminal GST; dsDNA, one strand shown
T11 sequence: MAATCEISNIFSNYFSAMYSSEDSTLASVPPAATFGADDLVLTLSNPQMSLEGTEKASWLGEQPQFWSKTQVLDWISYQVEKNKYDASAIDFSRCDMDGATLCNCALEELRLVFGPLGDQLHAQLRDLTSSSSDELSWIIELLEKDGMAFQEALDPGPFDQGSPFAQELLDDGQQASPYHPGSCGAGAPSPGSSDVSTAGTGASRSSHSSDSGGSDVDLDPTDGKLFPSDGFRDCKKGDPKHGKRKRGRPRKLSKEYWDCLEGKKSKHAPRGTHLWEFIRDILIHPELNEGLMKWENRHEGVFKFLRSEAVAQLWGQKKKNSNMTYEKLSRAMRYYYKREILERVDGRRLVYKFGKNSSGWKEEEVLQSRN
In short: as §1

ETV1 = ETV1 (Homo sapiens, UniProt P50549 1-477); conditions: protein: recombinant; tags: N-terminal GST; dsDNA, one strand shown
Sequence of ETV1 (P50549 whole entry): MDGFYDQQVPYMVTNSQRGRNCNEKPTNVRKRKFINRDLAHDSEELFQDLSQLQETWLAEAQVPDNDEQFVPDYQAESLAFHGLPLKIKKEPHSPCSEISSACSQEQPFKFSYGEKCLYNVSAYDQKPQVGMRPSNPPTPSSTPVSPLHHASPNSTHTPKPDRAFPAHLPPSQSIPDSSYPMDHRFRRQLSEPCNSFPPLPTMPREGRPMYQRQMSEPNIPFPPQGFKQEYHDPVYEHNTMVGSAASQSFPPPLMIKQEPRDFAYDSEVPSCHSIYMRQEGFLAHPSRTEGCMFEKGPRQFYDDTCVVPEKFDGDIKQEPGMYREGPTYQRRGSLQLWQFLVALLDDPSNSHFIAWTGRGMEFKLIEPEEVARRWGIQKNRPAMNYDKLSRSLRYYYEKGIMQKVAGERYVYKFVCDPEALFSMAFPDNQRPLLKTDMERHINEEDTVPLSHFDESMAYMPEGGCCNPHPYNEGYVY
In short: as §1

Q: GAAACT was tested. Which binding signal (FLI1) did it give?
A: 1.22 fold enrichment (6-mer frequency, TF over GST control)

Q: What about the binding signal (ELK1) of the same sequence?
A: 1.21 fold enrichment (6-mer frequency, TF over GST control)

Q: What about the binding signal (GABPA) of the same sequence?
A: 1.14 fold enrichment (6-mer frequency, TF over GST control)

Q: And the binding signal (ERG)?
A: 1.11 fold enrichment (6-mer frequency, TF over GST control)

Q: What about the binding signal (ELF1) of the same sequence?
A: 1.18 fold enrichment (6-mer frequency, TF over GST control)

Q: What about the binding signal (EHF) of the same sequence?
A: 1.19 fold enrichment (6-mer frequency, TF over GST control)

Q: And the binding signal (SPI1)?
A: 1.2 fold enrichment (6-mer frequency, TF over GST control)

Q: What about the binding signal (SPIB) of the same sequence?
A: 1.14 fold enrichment (6-mer frequency, TF over GST control)

Q: What about the binding signal (ELK3) of the same sequence?
A: 1.22 fold enrichment (6-mer frequency, TF over GST control)

Q: What about the binding signal (FEV) of the same sequence?
A: 1.29 fold enrichment (6-mer frequency, TF over GST control)

Q: And the binding signal (ETV5)?
A: 1.28 fold enrichment (6-mer frequency, TF over GST control)

Q: What about the binding signal (HSF1) of the same sequence?
A: 1.32 fold enrichment (6-mer frequency, TF over GST control)

Q: What about the binding signal (SPIC) of the same sequence?
A: 1.25 fold enrichment (6-mer frequency, TF over GST control)

Q: What about the binding signal (ELF4) of the same sequence?
A: 1.24 fold enrichment (6-mer frequency, TF over GST control)

Q: And the binding signal (ELK4)?
A: 1.14 fold enrichment (6-mer frequency, TF over GST control)

Q: And the binding signal (ETV2)?
A: 1.12 fold enrichment (6-mer frequency, TF over GST control)

Q: What about the binding signal (ELF3) of the same sequence?
A: 1.19 fold enrichment (6-mer frequency, TF over GST control)

Q: What about the binding signal (ETV1) of the same sequence?
A: 1.27 fold enrichment (6-mer frequency, TF over GST control)
